Results as given in PubChem BioAssay AID624330 (Southern Research Specialized Biocontainment Screening …, 2012).
Screen size: about 340,000 compounds; about 2,100 (0.62%) were called active.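 The calls were made as follows: active = first-screen hits whose inhibition reached a set limit at any dose in the follow-up dose series; inconclusive = inhibition above the set first-screen limit but never retested; inactive = the rest.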 A selection follows. Entries with a potency or affinity are not part of this list.

biological target: Rac GTPase-activating protein 1 (Homo sapiens) (UniProt Q9H0H5); assay: MgcRacGAP GTPase-activating activity inhibitors, confirmation, biochemical, ADP Hunter fluorescence, primary and confirmatory (AID 624330); settings: MgcRacGAP-stimulated Rac1 GTP hydrolysis, at 30 µM, hits give high values, GST-tagged Rac1 F28L mutant substrate;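 also: fluorescence reports GDP produced by GAP-driven GTP hydrolysis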
Sequence (Q9H0H5 whole entry, looked up): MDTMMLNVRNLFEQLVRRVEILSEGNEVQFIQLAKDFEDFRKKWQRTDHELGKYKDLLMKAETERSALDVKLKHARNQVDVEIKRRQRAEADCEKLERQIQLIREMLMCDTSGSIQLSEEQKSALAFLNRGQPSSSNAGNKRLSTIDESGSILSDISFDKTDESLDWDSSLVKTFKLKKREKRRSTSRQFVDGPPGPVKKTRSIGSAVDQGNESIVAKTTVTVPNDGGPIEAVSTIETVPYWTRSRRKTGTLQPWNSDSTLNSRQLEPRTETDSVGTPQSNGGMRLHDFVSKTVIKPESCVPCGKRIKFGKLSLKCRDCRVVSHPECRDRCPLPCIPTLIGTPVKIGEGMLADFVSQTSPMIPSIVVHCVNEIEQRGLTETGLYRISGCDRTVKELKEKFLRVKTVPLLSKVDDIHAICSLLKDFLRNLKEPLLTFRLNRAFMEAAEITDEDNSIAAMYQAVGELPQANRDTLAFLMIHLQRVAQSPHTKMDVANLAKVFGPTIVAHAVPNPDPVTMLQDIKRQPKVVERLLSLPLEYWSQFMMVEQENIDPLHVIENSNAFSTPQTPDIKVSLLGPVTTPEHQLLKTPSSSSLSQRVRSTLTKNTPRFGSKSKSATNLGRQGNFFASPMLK

inhibition, inactive:
CC/C(=C\c1ccc(Cl)cc1)c1ccncc1 5.22%, CCC(=Cc1ccccc1O)c1ccncc1 2.41%, CCOC(=O)C(NC(C)=O)C(=O)Nc1ccc(C(C)(C)C)cc1 (configuration not stated) 15.1%, C[C@H](CO)N1C[C@H](C)[C@@H](CN(C)S(=O)(=O)c2ccc(F)cc2)Oc2ccc(NC(=O)NC3CCCCC3)cc2C1=O 6.3%, CC(C)(Oc1ccc(Cl)cc1)C(=O)N(Cc1ccccc1)c1ccccn1 1.14%, Cc1cc(C)c2nc(NNC(=O)c3cc(=O)c4ccccc4o3)sc2c1 10.6%, Cc1ccc2sc(NNC(=O)c3cc(=O)c4ccccc4o3)nc2c1C 24.2%, Cc1ccc(C)c(OCCCCN2CCNCC2)c1C 4.36%, Cc1ccc(C(C)C)c(OCCCCCN2CCOCC2)c1 7.81%, Cc1cc(OCCCN2CCCC2)ccc1Cl 7.71%, Cc1ccc(C)c(OCCCN2CCNCC2)c1 7.95%, Cc1cc(C)c(OCCCCN2CCNCC2)c(C)c1 8.89%, Cc1ccc(C)c(OCCCN2CCCC2)c1 19.9%, Cc1ccc(OCCCCN2CCCCC2)c(Br)c1 6.79%, Clc1ccc(OCCCN2CCCC2)cc1Cl -13.7%, Cc1cc(C)n2c(SCC(=O)Nc3ccccc3C#N)nnc2n1 2.29%, COc1ccc(CCN2CCCn3c2nc2c3c(=O)[nH]c(=O)n2C)cc1OC 6.67%, CCC1(NC(C)=O)CC2CC1CC2NC(C)=O (configuration not stated) 1.95%, CCCC(C)NC(=O)COC(=O)c1ccccc1SCC(=O)NC(C)CCC (configuration not stated) 2.85%, Cc1ccc(P(=O)(O)c2ccc(C)cc2)cc1 8.6%, Cc1ccccc1OCCCN1CCCC1 26.5%, Cc1ccc(OCCCCN2CCCCC2)c(C)c1 2.28%, Cc1ccc(OCCN2CCCCCC2)c(C)c1 10.9%, Cc1ccccc1OCCOCCN1CCCCCC1 -5.57%, CC1CCCN(C(=O)C2CCN(Cc3ccc4c(c3)OCO4)CC2)C1 (configuration not stated) 5.33%, COc1ccc(C(=O)Nc2c(C(C)(C)C)nn(C)c2C(C)(C)C)cc1 10.2%, CCOC(=O)C1CCN(S(=O)(=O)c2ccc(Cl)cc2)CC1 4.24%, Cc1sc2nc(CSc3ccccc3)nc(N3CCN(C)CC3)c2c1C 7.15%, CCOC(=O)c1sc2nc(CSc3ccccc3)nc(N3CCC(C(N)=O)CC3)c2c1C -5.99%, COc1cc(C(=O)C(=O)c2ccc(O)c(OC)c2)ccc1O 13.4%, COc1cc(C(=O)OCCN2CCCCC2)ccc1O 21.2%, C=CCOc1ccc(/C(CC)=N/O)cc1OC 3.46%, CC/C(=N\O)c1ccc(OC)c(OC)c1 8.04%, COc1ccc(C(=O)Nc2ccc(Oc3nc(C)nc4sc(-c5ccccc5)cc34)cc2)cc1OC 2.99%, CC(C)(C)NC(=O)C(c1ccc(O)cc1)N(C(=O)CCC(=O)Nc1nccs1)c1cccc(F)c1 (configuration not stated) 8.98%, COc1cc(/C=N/n2c(-c3ccccc3)n[nH]c2=S)cc(OC)c1OC 14.2%, COc1cc(/C=N/N2CCCCC2)cc(OC)c1O 17.9%, COc1cc(/C=N/n2c(C)nnc2C)cc(OC)c1OC 3.62%, COc1ccc(/C=N/n2c(-c3cc(C)[nH]n3)n[nH]c2=S)cc1 21.4%, O=C(COc1ccc(Cl)cc1)Nc1ccc(C(=O)NCc2cccnc2)cc1 9.05%, COc1ccc(NC(=O)c2cccc3ccccc23)cc1OC -23.3%, O=C(O)CCS(=O)(=O)c1ccccc1Cl -0.02%, COc1cccc(N(CC(=O)N2CCN(C)CC2)S(=O)(=O)c2ccc(C)cc2)c1 -2.09%, Cc1ccc(S(=O)(=O)N2CCN(c3ccc(C(=O)N4CCOCC4)cc3[N+](=O)[O-])CC2)cc1 3.02%, CC(=O)Nc1nonc1NC(=O)CSc1ncn[nH]1 1.36%, CCOC(=O)C1C(=O)N(C(=O)c2ccc(OC)cc2)CC1c1ccccc1 (configuration not stated) 3.29%, O=C(C[C@@H]1C/C=C\C[C@H](NC(=O)OCC2c3ccccc3-c3ccccc32)C(=O)OC[C@H]2CCCN2C1=O)NCCO 5.33%, COc1ccc(/C=C(/C(=O)c2ccc(Cl)cc2Cl)n2cncn2)cc1 11.7%, CN(C)c1ccc(/C=C(/C(=O)c2ccc(Cl)cc2Cl)n2cncn2)cc1 3.83%, CC(C)/C=C(/C(=O)c1ccc(Cl)cc1Cl)n1cncn1 7.69%, O=C(N/N=C\c1cccnc1)c1ccc(Cl)cc1Cl 8.54%, CCN(CC(=O)NCc1cccs1)C(=O)c1cccc(S(=O)(=O)N2CC(C)OC(C)C2)c1 (configuration not stated) -2.83%, O=C(Cn1ncc2c1-c1ccccc1OC2)N1CCc2ccccc21 2.35%, CCCCOc1ccc(C(=O)N/C(=C/C=C/c2ccccc2)C(=O)NCCCO)cc1 12.1%, O=S1c2ccccc2Nc2ccccc21 18.2%, COC(=O)/C(C#N)=C1/C=Cc2ccccc2N1 -5.37%, O=C(Cn1cc(C(=O)C(F)(F)F)c2ccccc21)Nc1ccccc1F 13.4%, O=C(O)C1(C(=O)O)CCCC1 1.88%, O=C(CCCCO)CCCCCCCC[C@H]1N[C@H](CO)[C@H](O)[C@@H]1O[C@@H]1O[C@H](CO)[C@@H](O)[C@H](O)[C@H]1O 6.38%, NC[C@H]1O[C@H](O[C@H]2[C@H](O)[C@@H](O[C@H]3O[C@H](CO)[C@@H](O)[C@H](N)[C@H]3O)[C@H](N)C[C@@H]2N)[C@H](N)C[C@@H]1O 6.29%, Cc1ccc(S(=O)(=O)N2CCN(C(=O)c3ccc(N4CCCCC4)c([N+](=O)[O-])c3)CC2)cc1 6.99%, COCCCC1CCN(C(=O)C2CCC(=O)N(Cc3cccc(F)c3)C2)CC1 (configuration not stated) 7.1%, O=S(=O)(/C(=C/c1ccc(C(F)(F)F)cc1)c1nc2ccccc2[nH]1)c1ccccc1 4.87%, CN1CCc2c1nc1ccccc1c2N (tested in a mixture with another compound) 13.1%, Cc1cccc2c(N)c3c(nc12)CCCC3 (tested in a mixture with another compound) 16.8%, COc1ccc(CNC(=O)Cn2cc3c(n2)CCCCC3)cc1 7.34%, O=C1OC(c2ccccc2)=C/C1=C/N1CCCCC1 30.7%, O=C1OC(c2ccccc2)=N/C1=C\N1CCCCC1 -1.27%, CCN(C(=O)c1c(C)noc1C)c1c(N)n(Cc2ccccc2)c(=O)[nH]c1=O 5.68%, CCn1c(=O)c(C(=O)NCc2ccc(F)cc2)c(O)c2ccccc21 10.4%, CSc1ccc(C#N)cc1NC(=O)c1ccc(Cl)cc1Cl 7.34%, NC1=NC(=O)/C(=C/c2cccs2)S1 4.92%, NC1=NC(=O)/C(=C\c2cccs2)S1 -1.57%, CCCn1c(N)c(C(=O)CSc2nnc(-c3cccs3)n2C2CC2)c(=O)[nH]c1=O 1.21%, O=C(CCN1CCN(c2ccccc2)CC1)NNC(=O)c1ccccc1 10.2%, CNS(=O)(=O)c1cc(N)ccc1C 5.24%, Cc1ccc(NS(=O)(=O)c2cc(N)ccc2Cl)c(C)c1 11.7%, Cc1cc(C)cc(NC(=S)N2CCCC2)c1 4.82%, Clc1ccc(NNc2ccnc3cc(Cl)ccc23)cc1 6.46%, C/C(=N/Nc1ccnc2cc(Cl)ccc12)c1ccc(O)cc1 18.6%, COc1ccc(N2CCN(c3ccnc4cc(Cl)ccc34)CC2)cc1 13.2%, C/C(=N/Nc1ccnc2cc(Cl)ccc12)c1ccc(N)cc1 18.6%, Clc1ccc2c(N/N=C/c3ccc(Br)cc3)ccnc2c1 7.12%, Oc1ccc(/C=N/Nc2ccnc3cc(Cl)ccc23)c(O)c1O 15.3%, CC(=O)c1ccc(N2CCN(c3ccnc4cc(Cl)ccc34)CC2)cc1 1.01%, CCOc1ccc(Nc2ccnc3cc(Cl)ccc23)cc1 6.93%, CN(C)CCNC(=O)NC(=O)c1ccc(Cl)cc1 7.5%, CCOCCCNC(=S)Nc1ccc2nc3n(c(=O)c2c1)CCCCC3 -1.06%, CC(C)C(=O)N1CCN(CCN2C(=O)c3cccc4cccc(c34)C2=O)CC1 12.5%, COC(=O)c1c(C)[nH]c(C(=O)C(C)OC(=O)c2ccco2)c1C (configuration not stated) 5.7%, Cc1ccc(N(C(C)C(=O)Nc2ccccc2C(=O)N2CCOCC2)S(C)(=O)=O)cc1C (configuration not stated) 10.3%, O=C1c2ccccc2C(=O)c2[nH]c(=O)[nH]c21 8.15%, COCCNC(=S)NNc1ccc(Cl)c(C(=O)O)c1 7.21%, CCOC(=O)c1c(N2C(=O)Nc3ccccc3N2O)sc2c1CCCCC2 14.2%, CC1(C(=O)O)CCC(C(N)=O)C1(C)C (configuration not stated) 5.23%, O=C(O)C1OC2OC3(CCCCC3)OC2C2OC3(CCCCC3)OC12 (configuration not stated) -5.5%, CC(=O)Nc1ccc(NC(=O)C(=O)c2cn(CC(=O)N3CCCC3)c3ccccc23)cc1 4.85%
